Source: PubChem BioAssay (Tox21)
Values joined by “and” are separate entries in the source; they are usually repeats but may differ in a detail not shown here. Equal entries are not always repeated. Values without a mark were called inactive. A call without a number means that no potency is given here. Active and inactive are the calls of the source. Calls follow the shape of the dose curve; as a rule, active = well fitted curve in the direction sought with a large enough effect in the repeat runs; inconclusive = weak or mixed curves; inactive = flat fitted curve, though single readings scatter.

test: qHTS assay to test for compound auto fluorescence at 590 nm (red) in HepG2 cells (AID 720674); conditions: HepG2 autofluorescence, red 540/590 nm, 1 h; series mostly up to 91.3 µM
Method in brief: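 Fluorescence at 590 nm emission following 540 nm excitation was recorded from HepG2 wells one hour after compound transfer, with DMSO-only wells as vehicle and Rose Bengal sodium equivalency as the scale.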

Row | Structure (SMILES) | Potency
1 | CCCCCCCCCCCO | inactive
2 | CC(C)=CCC/C(C)=C\CO | inactive
3 | C[C@]12CCC(=O)C=C1CC[C@@H]1[C@@H]2C(=O)C[C@@]2(C)[C@H]1CC[C@]2(O)C(=O)CO | inactive
4 | COc1ccc(C(=O)CC(=O)c2ccc(C(C)(C)C)cc2)cc1 | inactive
5 | Cc1ccc(C)c(O)c1C | inactive
6 | CCC(C)OC(=O)c1ccc(O)cc1 (stereo not drawn) | inactive
7 | C[Si](C)(C)O[Si](C)(C)C | inactive
8 | CC(C)OB(OC(C)C)OC(C)C | inactive
9 | CCCCC(CC)COP(=O)(OCC(CC)CCCC)OCC(CC)CCCC (stereo not drawn) | inactive
10 | CCC(C)CO (stereo not drawn) | inactive
11 | O=C(Nc1ccc([N+](=O)[O-])cc1Cl)c1cc(Cl)ccc1O | inactive
12 | Cc1c(OCC(F)(F)F)ccnc1CS(=O)c1nc2ccccc2[nH]1 (stereo not drawn) | inactive

test: qHTS assay to test for compound auto fluorescence at 535 nm (green) in HepG2 cells (AID 720675); conditions: green autofluorescence 485/535 nm, 1 h; series mostly up to 91.3 µM

Row | Structure (SMILES) | Potency | fluorescence, % of fluorescein control
13 | Nc1ncn([C@@H]2O[C@H](CO)[C@@H](O)[C@H]2O)c(=O)n1 | inactive | 
14 | OC1CCCCCCCCCCC1 | inactive | 
15 | O=CCc1ccccc1 | inactive | 
16 | Nc1ccc(Cl)cc1Cl | inactive | 
17 | COC(=O)c1ccccc1 | inactive | 
18 | CCC(C)(O)CCCC(C)C (stereo not drawn) | inactive | 
19 | Cc1ncc[nH]1 | inactive | 
20 | CC(C)OC=O | inactive | 
21 | c1ccc2c(c1)c1cccc3ccc4cccc2c4c31 | inactive | 
22 | Brc1cc(Oc2cc(Br)c(Br)c(Br)c2Br)c(Br)c(Br)c1Br | inactive | 
23 | CCCCC(CC)COC(=O)c1ccc(N(C)C)cc1 (stereo not drawn) | inactive | 
24 | CC(=O)CC/C=C(\C)CCC=C(C)C | inactive | 
25 | O=C1c2cccc(O)c2C(=O)c2c(O)cccc21 | inactive | 
26 | CN(C)c1nc(N(C)C)nc(N(C)C)n1 |  | -0.0062% [at 18.6 µM] and 0.0151% [at 3.72 µM]
27 | O=C=Nc1ccc(Cc2ccc(N=C=O)cc2)cc1 | inactive | 
28 | CCCCOCCOCCO | inactive | 
29 | CC(=O)Oc1ccccc1C(=O)Nc1ncc([N+](=O)[O-])s1 | inactive | 
30 | CN(C)CCN(Cc1cccs1)c1ccccn1 | inactive | 
31 | CCOCCOCCO | inactive | 
32 | CC(C)Oc1ccc2c(=O)c(-c3ccccc3)coc2c1 | inactive | 

Row | Structure (SMILES) | Potency | fluorescence, % of fluorescein control
33 | CC(C)=CCCC(C)CCO (stereo not drawn) | inactive | 
34 | O=S(=O)(O)c1ccc(O)cc1 | inactive | 
35 | Nc1ncnc2nc[nH]c12 | inactive | 
36 | CC(CCC(=O)O)(c1ccc(O)cc1)c1ccc(O)cc1 | inactive | 
37 | O=C(Nc1ccc(Cl)cc1)Nc1ccc(Cl)c(Cl)c1 | inactive | 
38 | O=CCCCC=O | inactive | 
39 | c1ccc2c(c1)Oc1ccccc1S2 | inactive | 
40 | CCCCCCCCCCCO | inactive | 
41 | CC(C)=CCC/C(C)=C\CO | inactive | 
42 | C[C@]12CCC(=O)C=C1CC[C@@H]1[C@@H]2C(=O)C[C@@]2(C)[C@H]1CC[C@]2(O)C(=O)CO | inactive | 
43 | COc1ccc(C(=O)CC(=O)c2ccc(C(C)(C)C)cc2)cc1 | inactive | 
44 | Cc1ccc(C)c(O)c1C | inactive | 
45 | CCC(C)OC(=O)c1ccc(O)cc1 (stereo not drawn) | inactive | 
46 | C[Si](C)(C)O[Si](C)(C)C | inactive | 
47 | CC(C)OB(OC(C)C)OC(C)C | inactive | 
48 | CCCCC(CC)COP(=O)(OCC(CC)CCCC)OCC(CC)CCCC (stereo not drawn) | inactive | 
49 | CCC(C)CO (stereo not drawn) | inactive | 
50 | O=C(Nc1ccc([N+](=O)[O-])cc1Cl)c1cc(Cl)ccc1O | inactive | 
51 | Cc1c(OCC(F)(F)F)ccnc1CS(=O)c1nc2ccccc2[nH]1 (stereo not drawn) | inactive | 

test: qHTS assay to test for compound auto fluorescence at 460 nm (blue) in HEK293 cells (AID 720678); conditions: blue autofluorescence 405/460 nm; series mostly up to 91.3 µM
Method in brief: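 HEK293, 2,000 cells/well, 10% dialyzed FBS; attach 4-5 hr 37C; pin compound or DMSO; o/n 37C/5% CO2; fluorescence 405/460 nm; triamterene-equivalent units.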

Row | Structure (SMILES) | outcome | fluorescence, % of triamterene
52 | Nc1ncn([C@@H]2O[C@H](CO)[C@@H](O)[C@H]2O)c(=O)n1 | inactive | 
53 | O=CCc1ccccc1 | inactive | 
54 | Nc1ccc(Cl)cc1Cl | inactive | 
55 | COC(=O)c1ccccc1 | inactive | 
56 | CCC(C)(O)CCCC(C)C (stereo not drawn) | inactive | 
57 | Cc1ncc[nH]1 | inactive | 
58 | CC(C)OC=O | inactive | 
59 | c1ccc2c(c1)c1cccc3ccc4cccc2c4c31 | inactive | 
60 | Brc1cc(Oc2cc(Br)c(Br)c(Br)c2Br)c(Br)c(Br)c1Br | inactive | 
61 | CC(=O)CC/C=C(\C)CCC=C(C)C | inactive | 
62 | CN(C)c1nc(N(C)C)nc(N(C)C)n1 |  | 0.0425% [at 18.6 µM] and 0.0657% [at 3.72 µM]
63 | O=C=Nc1ccc(Cc2ccc(N=C=O)cc2)cc1 | inactive | 
64 | CN(C)CCN(Cc1cccs1)c1ccccn1 | inactive | 
65 | CCOCCOCCO | inactive | 
66 | CC(C)Oc1ccc2c(=O)c(-c3ccccc3)coc2c1 | inactive | 
67 | CC(C)=CCCC(C)CCO (stereo not drawn) | inactive | 
68 | Nc1ncnc2nc[nH]c12 | inactive | 
69 | O=CCCCC=O | inactive | 
70 | c1ccc2c(c1)Oc1ccccc1S2 | inactive | 
71 | CCCCCCCCCCCO | inactive | 
72 | CC(C)=CCC/C(C)=C\CO | inactive | 
73 | C[C@]12CCC(=O)C=C1CC[C@@H]1[C@@H]2C(=O)C[C@@]2(C)[C@H]1CC[C@]2(O)C(=O)CO | inactive | 
74 | C[Si](C)(C)O[Si](C)(C)C | inactive | 
75 | CC(C)OB(OC(C)C)OC(C)C | inactive | 
76 | CCCCC(CC)COP(=O)(OCC(CC)CCCC)OCC(CC)CCCC (stereo not drawn) | inactive | 
77 | O=C(Nc1ccc([N+](=O)[O-])cc1Cl)c1cc(Cl)ccc1O | inactive | 
78 | Cc1c(OCC(F)(F)F)ccnc1CS(=O)c1nc2ccccc2[nH]1 (stereo not drawn) | inactive | 
